Hits are enriched below; roughly 1.7% of the tested compounds scored in any of these assays.
PABP polyA inh = PABP-poly(A) binding inhibition; 290,000 tested, 1% active; calls only at 35 µM; AID 2014; PABP-poly(A) RNA binding, fluorescence polarization;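 further: calls also rest on retests at 20 µM and on dose response follow-up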
PABP1 MLLE inh = blocks PAM2 peptide binding to the PABP1 MLLE domain; 360,000 tested, 0.36% active; P11940; inhibition, % at 20 µM; GST-MLLE / FITC-PAM2 fluorescence polarization; in the data active means inhibition above about 35%, passing the limit was not always enough
EBV gp42 inh = EBV gp42 inhibition; Fluorescence polarization binding assay, mP read-out; inhibition, % (tested at 21.74 µM); 220,000 tested, 0.42% active; AID 1085; in the data active means inhibition above about 50%
Target sequence (Q1HVG2 whole entry, looked up): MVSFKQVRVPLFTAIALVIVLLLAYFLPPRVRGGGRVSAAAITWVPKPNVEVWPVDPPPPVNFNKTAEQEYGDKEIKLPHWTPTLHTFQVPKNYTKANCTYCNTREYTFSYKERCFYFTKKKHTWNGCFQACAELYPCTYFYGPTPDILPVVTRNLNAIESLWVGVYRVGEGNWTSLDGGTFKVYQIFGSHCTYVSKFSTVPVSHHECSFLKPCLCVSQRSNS
eIF4E-4G inh = eIF4E/eIF4G interaction inhibition in translation initiation; P63073+Q04637; TR-FRET eIF4E-eIF4GI(517-606) binding, 2 h; inhibition, % at 21.7 µM; 220,000 tested, 0.37% active; AID 782;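 active means inhibition above about 30%, limit read from the data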
eIF4H FP inh = inhibitors of RNA binding by human eIF4H; inhibition, % at 35 µM; Q15056; eIF4H fluorescence polarization binding assay; 290,000 tested, 0.94% active;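 further: calls also rest on retests at 20 µM and on dose response follow-up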
Each line names hits and unclear results; the compound was inactive in the other large screens. Unless noted, how the calls were made is not given here.

CCn1c(C)[n+](CCOC(C)=O)c2cc(Cl)c(Cl)cc21	PABP polyA inh active
CC(C)CCN1CCN(Cc2ccc(Sc3nncn3C)o2)CC1CCO (configuration not stated)	none
C[C@@H]1CN([C@@H](C)CO)C(=O)CCCn2nncc2CO[C@H]1CN(C)Cc1ccc2c(c1)OCCO2	none (no result: PABP polyA inh, EBV gp42 inh, eIF4E-4G inh, eIF4H FP inh)
NC(=O)NC(=O)COC(=O)c1cccc(NS(=O)(=O)/C=C/c2ccccc2)c1	eIF4E-4G inh 34
COc1cccc(Oc2ccc(N)cn2)c1	PABP polyA inh inconclusive, eIF4H FP inh inconclusive
CCCCCn1c(N)c(-c2nc3ccccc3o2)c2c([N+](=O)[O-])nn(CC)c(=O)c21	EBV gp42 inh 54.9
CSc1c(C#N)c(N)nc2sc(C(=O)c3ccc(Cl)c(Cl)c3)c(N)c12	PABP polyA inh inconclusive, EBV gp42 inh 76, eIF4H FP inh inconclusive (no result: PABP1 MLLE inh)
O=C1CCNc2c(Cl)cccc21	none
Cc1ccc(C)c(S(=O)(=O)Nc2ccc3oc(C)c(C(=O)O)c3c2)c1	PABP polyA inh active, eIF4H FP inh 87 (no result: EBV gp42 inh, eIF4E-4G inh)
COc1ccc2c(c1)c(=O)oc1c(C)c(OC(C)C(=O)N[C@@H](Cc3c[nH]c4ccc(O)cc34)C(=O)O)ccc12 (some centres not stated)	PABP polyA inh active, eIF4H FP inh 82 (no result: EBV gp42 inh, eIF4E-4G inh)
Oc1ccc(NCc2cccc(OCc3ccccc3)c2)cc1	PABP polyA inh active
Clc1cccc(-c2cccc3nccn23)c1	none (no result: PABP polyA inh, EBV gp42 inh, eIF4E-4G inh, eIF4H FP inh)
COCc1cc(Sc2ccc(OC)cc2)nc(-c2ccccc2)n1	eIF4H FP inh active
COc1ccc(O)c(/C=N/NC(=S)Nc2cccnc2)c1	PABP1 MLLE inh 41
CC(Cc1cccnc1)NC(=O)c1ccccc1OC1CCN(S(C)(=O)=O)CC1 (configuration not stated)	none
COc1ccc(/C=C/C(=O)c2cc(Cl)ccc2O)c(OC)c1	none
O=c1[nH]c(CSc2nnc3ccccn23)nc2cc(C(F)(F)F)ccc12	none (no result: PABP1 MLLE inh)
O=C(CN1C(=O)S/C(=C\c2ccccc2)C1=O)NNC(=O)c1ccccc1O	PABP polyA inh active, eIF4H FP inh 7.4
O=C(NCc1ccco1)c1sc(=S)n2c1[nH]c(=O)c1ccccc12	PABP1 MLLE inh 44.6
CC(=O)C1CCC2C3CCC4CC(=O)CCC4(C)C3C=CC12C (configuration not stated)	none (no result: PABP polyA inh, EBV gp42 inh, eIF4E-4G inh, eIF4H FP inh)
Oc1ccc2ccccc2c1C=Nc1ccccc1Br	none (no result: EBV gp42 inh, eIF4E-4G inh)
Nc1cc(Br)cc2c1[nH]c(=O)c1ccccc12	none (no result: PABP polyA inh, EBV gp42 inh, eIF4E-4G inh, eIF4H FP inh)
CC(=O)Nc1ccc(S(=O)(=O)NCCC(=O)NCc2ccncc2)cc1	none (no result: PABP polyA inh, EBV gp42 inh, eIF4E-4G inh, eIF4H FP inh)
C=CCSC1=N/C(=C\C=C\c2ccco2)C(=O)S1	PABP polyA inh active, eIF4H FP inh 96.0
CCOC(=O)COc1ccc2c(C#N)c3ccccn3c2c1	PABP1 MLLE inh 43
O=C(c1ccncc1)N1N=C(c2ccc(Cl)cc2)CC1c1ccccc1O (configuration not stated)	none (no result: EBV gp42 inh, eIF4E-4G inh)
CC1(C)CC(=O)C(Sc2ccccc2[N+](=O)[O-])=C(O)C1	none
COc1ccccc1-c1nn2c(-c3ccccc3Cl)nnc2s1	none (no result: PABP1 MLLE inh, EBV gp42 inh, eIF4E-4G inh)
O=C1/C(=C\c2ccco2)SC(=S)N1C1CCS(=O)(=O)C1 (configuration not stated)	PABP polyA inh active, eIF4H FP inh 94
O=C(Nc1cccc2ccccc12)N1CC=CCC1	PABP polyA inh active, eIF4H FP inh 81.4
Cc1ccc(NC(=O)CN2C(=O)N/C(=C\c3cccn3-c3cccc(C(=O)O)c3)C2=O)cc1	PABP polyA inh active, eIF4H FP inh 99
Oc1oc(-c2ccccc2)nc1/C=N/c1nccs1	none
O=C1NC(=O)C(Cc2ccc(Cl)cc2)(c2ccccc2)N1 (configuration not stated)	none (no result: PABP polyA inh, EBV gp42 inh, eIF4E-4G inh, eIF4H FP inh)
O=C(NC1CCCCCCC1)C1CCN(S(=O)(=O)N2CCCC2)CC1	eIF4E-4G inh 58.4
CCCCCn1c(N)c(-c2nc3ccccc3s2)c2c([N+](=O)[O-])nn(CC)c(=O)c21	none
COC(=O)c1c(C(=O)OC)c2ccccn2c1C(=O)c1ccccc1	none (no result: EBV gp42 inh, eIF4E-4G inh)
Cc1cc(-c2ccccc2C(=O)O)on1	none
Fc1ccc(C[n+]2csc3ccccc32)cc1	PABP1 MLLE inh 42
COCc1cc(=O)[nH]c(SCCS(=O)(=O)c2ccc(C)cc2)n1	none
O=C1NC(c2ccc(Br)cc2)Nc2sc3c(c21)CCC3 (configuration not stated)	PABP polyA inh active, eIF4H FP inh 103
COc1ccccc1N1C(=O)C2C(C(=O)c3ccccc3)=NN(c3ccc(C)cc3)C2C1=O (configuration not stated)	PABP polyA inh inconclusive, EBV gp42 inh 119, eIF4H FP inh inconclusive
COc1cc(CCC(=O)Nc2ccc(S(=O)(=O)NC3=NCCCCC3)cc2)cc(OC)c1OC	eIF4H FP inh active
O=C1c2cccc3c(O)ccc(c23)C(=O)N1Cc1ccccc1	PABP polyA inh inconclusive, EBV gp42 inh 187, eIF4H FP inh inconclusive
CC(C)Oc1cc(F)ccc1-c1cc(C(=O)Nc2cccc(C(F)(F)F)c2)[nH]n1	none (no result: PABP polyA inh, EBV gp42 inh, eIF4E-4G inh, eIF4H FP inh)
O=C1N=c2ccccc2=C1c1sc(Nc2cccc(O)c2)nc1O	PABP polyA inh active, eIF4H FP inh 59 (no result: EBV gp42 inh, eIF4E-4G inh)
O=C(O)c1ccccc1C1=Nc2ccc(O)cc2Oc2cc(O)ccc21	PABP polyA inh inconclusive, EBV gp42 inh 84.4, eIF4H FP inh inconclusive
O=C1NC(=O)C(c2ccccc2[N+](=O)[O-])=C1Nc1ccc(O)c(Cl)c1	PABP polyA inh active, eIF4H FP inh 66.6 (no result: EBV gp42 inh, eIF4E-4G inh)
COc1ccc2c(c1O)C(=O)c1ccccc1C2=O	none (no result: PABP1 MLLE inh)
COC(=O)CCC1(C(N)=O)CCC(=O)c2ccccc21 (configuration not stated)	none (no result: PABP polyA inh, EBV gp42 inh, eIF4E-4G inh, eIF4H FP inh)
Cc1ccn(C(=O)c2ccc(NC(=O)C3CCCCC3)cc2)n1	EBV gp42 inh 181
O=S(=O)(NCCCSc1ccccc1)c1ccccc1F	PABP1 MLLE inh 43 (no result: EBV gp42 inh, eIF4E-4G inh)
CC(=O)[C@H]1CC[C@H]2[C@@H]3CCC4=CC(=O)CC[C@]4(C)[C@H]3[C@H](O)C[C@]12C	none
O=C(NCCC1=CCCCC1)C1CCN(S(=O)(=O)c2ccccc2C(F)(F)F)CC1	none (no result: PABP polyA inh, EBV gp42 inh, eIF4E-4G inh, eIF4H FP inh)
Cc1ccccc1/C=C\c1nc2ccccc2c(=O)n1Cc1ccccc1	none
C#CCSc1nnnn1-c1ccc(OCC)cc1	none
O=C1NC(c2ccccn2)Nc2sc3c(c21)CCC3 (configuration not stated)	none
Brc1csc(C=Nc2ccc3c(c2)OCCOCCOCCOCCO3)c1	none
COc1c(C)cc(C(=O)C2CCCN(Cc3ccc(Oc4ncccn4)cc3)C2)cc1C (configuration not stated)	eIF4E-4G inh 70
CCN(C(=O)C(C)N1C(=O)/C(=C/c2ccco2)SC1=S)C1CCS(=O)(=O)C1 (configuration not stated)	PABP polyA inh active, eIF4H FP inh 54 (no result: EBV gp42 inh, eIF4E-4G inh)
CCCCCC(=O)N1C[C@@H](n2cc(C3CC3)nn2)[C@H](O)C[C@@H]1c1ccc(C)cc1	none (no result: PABP polyA inh, EBV gp42 inh, eIF4E-4G inh, eIF4H FP inh)
